Shown is part of a subset that was picked to be rich in hits.
RECQ1 helicase: qHTS Assay for Inhibitors of RecQ-Like Dna Helicase 1 (RECQ1) | ATP-dependent DNA helicase Q1 (Homo sapiens), P46063 | Potency, µM (doses to about 57.3 µM), for the others: at the highest dose activity, negative = inhibition, hits mostly inhibitors | actives 0.54% (n = 240,000) | RECQ1 DNA unwinding, red fluorescence kinetic read | AID 2549, 2010;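 note: plate controls were vehicle for no effect and no enzyme for full effect; nearly all actives have a fitted effect of over 30% in size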
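RECQ1T1 50 nM; forked duplex (20 bp + 30-nt ss tails) 200 nM, ATP 2 mM final; pH 8.0, 2 mM MgCl2, 2.5 ug/ml poly(dI-dC); 15 min compound preincubation; discontinuous kinetic read over 2 h at RT.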
TDP1 block: qHTS Assay for Inhibitors of Tyrosyl-DNA Phosphodiesterase (TDP1) | Potency, µM (top dose mostly 130 µM), inactives show top-dose activity change, negative = inhibition, actives largely listed as inhibitors | recombinant TDP1, AlphaScreen DNA substrate cleavage | Tyrosyl-DNA phosphodiesterase 1 (Homo sapiens), Q9NUW8 | AID 485290, 2010 | actives 0.28% (n = 350,000); note: nearly all actives have a fitted effect of over 40% in size
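Compounds were preincubated with Tdp1 (1 nM final) for 15 min at room temperature before substrate (15 nM final) started a 5 min reaction; beads (10 ug/ml final) were then added for 10 min before AlphaScreen detection.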
APEX1 inh: qHTS Assay for Inhibitors of the Human Apurinic/apyrimidinic Endonuclease 1 (APE1) | actives 0.35% (n = 350,000) | DNA repair nuclease/redox regulator APEX1 (Homo sapiens), P27695 | recombinant APE1, TAMRA/BHQ-2 abasic DNA cleavage fluorescence | Potency, µM (top dose mostly 65.8 µM), for inactives: at the top dose activity change, negative = inhibition, usual class: inhibitors;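 note: plate controls were vehicle for no effect and reference inhibitor for full effect; nearly all actives have a fitted effect of over 55% in size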
Target sequence (P27695 whole entry, looked up): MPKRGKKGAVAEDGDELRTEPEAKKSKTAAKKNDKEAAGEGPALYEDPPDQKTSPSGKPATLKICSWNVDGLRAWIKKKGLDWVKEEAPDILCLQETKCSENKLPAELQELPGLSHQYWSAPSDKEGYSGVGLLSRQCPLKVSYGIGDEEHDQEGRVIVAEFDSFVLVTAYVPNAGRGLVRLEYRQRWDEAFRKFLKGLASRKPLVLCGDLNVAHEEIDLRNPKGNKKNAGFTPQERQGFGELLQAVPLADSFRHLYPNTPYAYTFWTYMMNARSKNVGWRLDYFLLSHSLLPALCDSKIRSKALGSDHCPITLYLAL
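Enzyme (0.75 nM final) and test compound are incubated 15 min at room temperature before adding 50 nM quenched THF abasic-site duplex. Cleavage dequenches TAMRA, followed at 525/598 nm over three reads one minute apart.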
BLM helicase inh: qHTS Assay for Inhibitors of Bloom's syndrome helicase (BLM); recombinant BLM DNA unwinding, fluorescence dequenching; Potency, µM (series often up to 56.1 µM), inactives show at the highest dose activity change, negative = inhibition, actives largely listed as inhibitors; actives 0.2% (n = 350,000); AID 2528, 2010;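 note: plate controls were vehicle for no effect and no enzyme for full effect; nearly all actives have a fitted effect of over 35% in size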
L3MBTL1 inh: qHTS Assay for the Inhibitors of L3MBTL1 | AlphaScreen L3MBTL1–H3K9me1 peptide binding | Potency, µM (highest dose often 57.1 µM), inactives show at the top dose activity, negative = inhibition, actives largely listed as inhibitors | actives 0.66% (n = 230,000) | AID 485360, 2010; note: nearly all actives have a fitted effect of over 60% in size
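AlphaScreen assay: L3MBTL1 (50 nM final) was preincubated 30 min at room temperature with biotinylated H3(1-15)K9me1 peptide (75 nM final), then 30 min with library compounds; streptavidin donor and nickel chelate acceptor beads (10 ug/mL final) added, 30 min dark.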
KDM4E inh: qHTS Assay for Inhibitors of Human Jumonji Domain Containing 2E (JMJD2E); Lysine-specific demethylase 4E (Homo sapiens), B2RXH2; JMJD2E catalytic domain, FDH-coupled NADH fluorescence (FDH is formaldehyde dehydrogenase); Potency, µM (highest dose often 57.1 µM), without a hit: at the highest dose activity change, negative = inhibition, most hits filed as inhibitors; actives 1.6% (n = 230,000); AID 2147, 2009; active = well fitted inhibition curve with a large enough effect, not every such curve was filed as active; inconclusive = small, poorly fitted or top-dose-only effect, or another doubt; inactive = no such curve, though single readings can be large or run the other way;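 note: 0% = wells with enzyme and -100% = buffer wells without enzyme; nearly all actives have a fitted effect of over 50% in size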
Target sequence (B2RXH2 1-337 limits assumed): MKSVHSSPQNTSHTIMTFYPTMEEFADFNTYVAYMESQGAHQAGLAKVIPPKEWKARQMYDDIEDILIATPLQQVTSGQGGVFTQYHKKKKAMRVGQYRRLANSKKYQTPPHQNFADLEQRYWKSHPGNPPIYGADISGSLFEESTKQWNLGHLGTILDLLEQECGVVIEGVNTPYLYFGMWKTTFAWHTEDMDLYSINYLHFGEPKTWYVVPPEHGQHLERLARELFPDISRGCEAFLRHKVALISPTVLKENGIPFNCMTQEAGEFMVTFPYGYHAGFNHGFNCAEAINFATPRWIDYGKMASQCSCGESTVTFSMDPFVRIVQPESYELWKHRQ
Active calls of the source: *; i = inactive; ? = inconclusive; / = not tested or not shown; ! = a repeat was not active; [ ] = remark or other dose. Unless noted, calls come from the whole dose curve; as a rule, active = well fitted curve in the direction sought with a large enough effect; inconclusive = small, poorly fitted or top-dose-only effect, or another doubt; inactive = no such curve, though single readings can be large; an effect the other way counts as inactive or inconclusive. Unless noted, % is set by controls: 0 for no effect and ±100 for the full control effect; potency is the fitted concentration of half-maximal effect.

SMILES | RECQ1 helicase | TDP1 block | APEX1 inh | BLM helicase inh | L3MBTL1 inh | KDM4E inh
CCOC(=O)c1ccccc1NC(=O)COC(=O)CCCOc1ccccc1 | / | / | -5% | / | 84% | /
O=C(CNC(=O)c1cccc2ccccc12)OC(C(=O)Nc1cc(C(F)(F)F)ccc1Cl)c1ccccc1 (centres undefined) | / | -3% | / | / | / | /
COC(=O)CCC(=O)OC1(C)C(=O)C=C2C=C(C3CC3)N(c3ccc(OC)cc3)C=C2C1=O (centres undefined) | -13%[11.5 µM] | 4%[12.3 µM] | -1%[12.4 µM] | -8%[12.4 µM] | / | ?
CCOc1ccccc1N1C(=O)CC(Nc2ccc(N3CCOCC3)cc2)C1=O (centres undefined) | 0% | 0% | 7% | 5% | 28µM* | 4%
CC(C)=CCC/C(C)=C/COc1ccc2ccc(=O)oc2c1 | 3% | -5% | 2% | -13% | 106% | ?
O=C(O)CNS(=O)(=O)c1ccc2c(c1)CCCC2 | -5% | 50µM* | -15% | -5% | -1% | ?
COC(=O)CCCC1=CC2=C(c3ccccc3)C(=O)C(C)(OC(=O)C3CCCC3)C(=O)C2=CN1CC1CC1 (centres undefined) | i[11.5 µM] | 4%[12.3 µM] | 14%[12.4 µM] | -7%[12.4 µM] | / | 11µM*!
CC(=O)N1CCOc2cc(S(=O)(=O)NCc3ccccc3Cl)c(Cl)cc21 | / | 6.3µM* | 20% | -5% | 2% | /
CC(=C/C(=O)O)/C=C/c1ccc(Cl)o1 | -3% | 25µM* | -3% | 85% | 10µM* | ?
CCCn1c(Nc2nc3ccccc3n2C)nc2ccccc21 | 5% | 10% | 5% | -10% | 18µM* | ?
Cc1cccc(Cn2cnc3c(cnn3C(C)(C)C)c2=O)c1F | / | / | -5% | / | / | /
Cc1cc(/C=C2/NC(=O)N(c3ccccc3)C2=O)c(C)n1C(C)C | -5% | 3% | 5% | -6% | -17% | 22µM*
c1ccc(Nc2nc(NCc3ccco3)nc3nccnc23)cc1 | / | 50µM* | / | / | / | /
COc1cc(NC(=O)CN(C)S(=O)(=O)c2ccc3c(c2)CCC(=O)N3)cc(OC)c1 | -2% | 4% | -2% | 0% | / | 4%
CSc1ccc(/C=C(\C(=O)O)c2ccc(S(=O)(=O)N3CCCC3)s2)cc1 | / | 28µM* | -44% | / | ? | /
COc1ccc(CNc2ncnc3ccc(-c4ccoc4)cc23)c(OC)c1 | -4% | / | -2% | 4% | / | /
Oc1cccc(/C=N/NC(=S)Nc2cccnc2)c1O | ? | 0% | ? | -20% | 4µM* | 22µM*
C=CCn1c(SCc2nc3sc(C(=O)O)c(C)c3c(=O)[nH]2)nnc1-c1ccc(C(C)(C)C)cc1 | -2% | 20µM* | ? | -5% | ? | 7%
Cc1ccc(C(=O)C(OC(=O)CNC(=O)COc2ccccc2C)c2ccccc2)cc1 (centres undefined) | / | 2% | / | / | / | /
O=C(N/N=C/c1ccc(O)c(O)c1)c1cccc(S(=O)(=O)N2CCCCC2)c1 | i | 2% | 16% | -9% | -3% | 16µM*
O=C1c2cccc([N+](=O)[O-])c2C(=O)N1c1ccccc1 | -8% | 8% | 11% | 0% | 9% | 3%
COc1ccccc1-c1nnc2n1N=C(c1c(OC)cccc1OC)CS2 | -6% | 4% | 2% | 4% | / | /
Cc1sc2ccc3sccc3c2[n+]1C | -4% | 7% | 1% | -8% | -7% | 14µM*
Cc1c(C)c2c(c(C)c1O)CCC(C)(COc1ccc(Cc3sc(=O)[nH]c3O)cc1)O2 (centres undefined) | -1% | 18% | -4% | -19% | / | /
Cc1cc(C(=O)O)ccc1[C@H](N)C(=O)O | 3% | -7% | 40µM*! | -2% | / | -2%
SMILES | RECQ1 helicase | TDP1 block | APEX1 inh | BLM helicase inh | L3MBTL1 inh | KDM4E inh
COC(=O)C1(C(=O)OC)CC2=C[C@H](CC2=O)Cc2ccccc2[C@@H]1C[N+](=O)[O-] | 5% | 7% | 5% | 2% | / | 2%
S=c1[nH]nc(-c2ccccc2)n1/N=C/c1cccc(Br)c1 | / | / | 2% | -1% | -2%[2.29 µM] | /
COc1cc(N=Nc2cccc(S(N)(=O)=O)c2)c2ccccc2c1N | i | 9% | ? | 4µM* | -26% | ?
O=C(N/N=C/c1ccccc1[N+](=O)[O-])c1ccc2c(c1)OCCO2 | i | 0% | 1% | 0% | / | 13%
CCCC[C@H](NC(C)=O)C(=O)N[C@@H](CCC(=O)O)C(=O)N[C@@H](Cc1cnc[nH]1)C(=O)N[C@H](Cc1ccccc1)C(=O)N[C@@H](CCCN=C(N)N)C(=O)N[C@H](Cc1c[nH]c2ccccc12)C(=O)NCC(N)=O | 12% | 6% | -5% | 3% | / | /
O=C(Sc1cccc2cccnc12)c1ccccc1Br | / | -6% | 5% | -4% | / | /
COc1ccc(C=C2c3ccccc3C(=O)c3ccccc32)cc1O | -16% | 23% | ? | -13% | / | /
N=C1/C(=C/c2ccco2)C(=O)N=C2SC(CC(=O)N3CCCC3)=NN12 | / | 20µM* | -27% | -27% | / | /
COc1ccc(C(=O)c2cn(CC(=O)Nc3ccc4c(c3)OCO4)c3ccc(OC)cc3c2=O)cc1 | / | 6% | / | -19% | / | /
CCOC(=O)COc1ccc(CC)cc1C(=O)c1ccn2nc(-c3ccc(Cl)cc3)cc2n1 | / | 3% | / | -2% | / | /
N#CC1=C(N)Oc2c(ccc3cccnc23)C1c1ccccc1 (centres undefined) | -3% | 7% | -3% | -4% | -9% | ?
COc1cccc(/C=N/NC(=O)C(=O)NCc2cccnc2)c1O | -4% | 6% | 8% | -10% | ? | 10µM*
Oc1ccc(CNc2ccc(F)cc2)c2cccnc12 | ? | 8% | 18% | -7% | 32µM* | 7.9µM*
CCc1cc(CNC(=O)c2ccc(OC3CCN(CCc4ccccc4)CC3)cc2)on1 | / | 14µM* | 12µM* | -6% | / | /
Cc1cccc(Nc2nc(N)c([N+](=O)[O-])c(NCCO)n2)c1 | -6% | 4% | -1% | -1% | 6% | 2%

Compound activity: PubChem, National Center for Advancing Translational Sciences (NCATS)
